The source made the active and inactive calls. How the source made its calls: active means hit-call score of the fitted dose curve at least 0.9, where 1 is the maximum; inactive means score below 0.9.
tested on: SRY-box transcription factor 17 (SOX17) Protein Expression, Deisenroth Lab, SOX17 (gene 64321); test: CCTE_Deisenroth_DEVTOX-GLR_Endo_SOX17: CCTE's DevTox GLR-Endo Assay Evaluation of SRY-box transcription factor 17 (SOX17) Protein Expression, Deisenroth Lab (AID 2284413)
Procedure: CCTE_Deisenroth_DEVTOX-GLR_Endo assay is a cell-based, multiplex-readout assay that uses RUES2-GLR, a human pluripotent cell line, with measurements taken at 48 hours after chemical dosing in a 384-well microplateCCTE_Deisenroth_DEVTOX-GLR_Endo_SOX17 is 1 of 4 assay components calculated from the CCTE_Deisenroth_DEVTOX-GLR_Endo assay and it measures the percentage of cells in an endoderm state. Using a type of inducible fluorescent protein reporter, gain-of-signal activity can be used to understand changes in gene expression with fluorescent microscopy. The percentage of SOX17+ cells are determined by calculating the number of SOX17+ cells divided by the cell count. To generalize the intended target to other relatable targets, this assay component is annotated to the transcription factor intended target family, where the subfamily is SRY-related HMG-box.Data from the assay component CCTE_Deisenroth_DEVTOX-GLR_Endo_SOX17 was analyzed as 1 assay endpoint. The endpoint is the percent change in SOX17+ cell population relative to the 0.2% DMSO control in the CCTE_Deisenroth_DEVTOX-GLR_Endo assay. This assay endpoint can be referred to as a primary readout since this assay has produced multiple assay endpoints where this one serves as a measure of endoderm differentiation.
All assay protocols are aligned to the DevTox GLR-Endo assay workflow. Cells are seeded into 384-well microplates for 24 hours prior to initiating differentiation in defined media for a total duration of 48 hours. A total of two chemical exposures are administered in 24-hour intervals during the 48-hour differentiation period. At the assay termination point, cells are fixed and stained with a fluorescent dye demarcating the nucleus. High-content imaging is used to acquire brightfield and fluorescent channel images across 5 fields per well. Cell identification and mean biomarker fluorescence intensities are calculated with image analysis software to determine the total cell counts for viability assessment and the biomarker expression frequency for each lineage-dependent assay. A typical experimental design tests a 10-point concentration series (1 nM - 200 uM) for 28 compounds in single technical replicate. Assay plate controls include non-differentiated pluripotent cells (baseline control), lineage-specific differentiated cells (differentiation control), and DMSO solvent exposed differentiated cells (solvent control). Experiments typically comprise a minimum of four experimental replicates (n=4).

Structure (SMILES) | outcome | AC50
CC(=O)Nc1ccc(O)cc1 | inactive | 
O=C1NS(=O)(=O)c2ccccc21 | inactive | 
CCCCc1oc2ccccc2c1C(=O)c1cc(I)c(OCCN(CC)CC)c(I)c1 |  | 25.6 µM (active)
CN(C)CCOC(c1ccccc1)c1ccccc1 |  | 54.7 µM (active)
CN(Cc1cnc2nc(N)nc(N)c2n1)c1ccc(C(=O)N[C@@H](CCC(=O)O)C(=O)O)cc1 |  | 0.319 µM (active)

tested on: not listed separately; test: CCTE_Padilla_ZF_Score.Tail: CCTE's 144 Hour Post-fertilization zebrafish Assay Score for Tail Malformation, Padilla Lab (AID 2284414)
Outline: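 Wild-type zebrafish embryos, one per well in 200 uL 10% Hanks', dosed at 6-8 hpf, sealed, and kept at 26 C on a 14:10 h light cycle. Chemical was rinsed out at 5 dpf. Blinded brightfield scoring of tail defects followed at 6 dpf.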

Structure (SMILES) | outcome
O=CC(F)(F)C(F)(F)C(F)(F)F | inactive
FC(OC(F)(F)C(F)(F)C(F)(F)F)C(F)(F)F (stereo not drawn) | inactive
COC(=O)C(F)(F)C(F)(F)C(F)(F)C(F)(F)C(F)(F)F | inactive
O=C(O)CCC(F)(F)C(F)(F)C(F)(F)C(F)(F)C(F)(F)C(F)(F)F | inactive
C=CC(F)(F)C(F)(F)C(F)(F)C(F)(F)F | inactive
CN(CCO)S(=O)(=O)C(F)(F)C(F)(F)C(F)(F)C(F)(F)C(F)(F)C(F)(F)C(F)(F)C(F)(F)F | inactive
O=P(O)(O)CCC(F)(F)C(F)(F)C(F)(F)C(F)(F)C(F)(F)C(F)(F)C(F)(F)C(F)(F)F | inactive
O=C(OC(=O)C(F)(F)C(F)(F)F)C(F)(F)C(F)(F)F | inactive
FC1(F)C=CC(F)(F)C1(F)F | inactive
O=C(O)C(F)(F)OC(F)(F)C(F)(F)OC(F)(F)C(F)(F)OC(F)(F)C(F)(F)C(F)(F)C(F)(F)F | inactive
FC(F)(F)C1(F)C(F)(F)C(F)(F)C(F)(F)C(F)(C(F)(F)F)C1(F)F (stereo not drawn) | inactive
OCC(F)(F)C(F)(F)C(F)(F)C(F)(F)C(F)(F)C(F)(F)C(F)(F)C(F)(F)C(F)(F)C(F)(F)C(F)(F)F | inactive
O=CC(F)(F)C(F)(F)C(F)(F)C(F)F | inactive
O=C(F)C(F)(F)C(F)(F)C(F)(F)C(=O)F | inactive
O=C1OC(=O)C(F)(F)C1(F)F | inactive
C=CC(=O)OCCC(F)(F)C(F)(F)C(F)(F)C(F)(F)C(F)(F)C(F)(F)C(F)(F)C(F)(F)F | inactive
NC(C(F)(F)F)C(F)(F)F | inactive
O=C(O)CCC(F)(F)C(F)(F)C(F)(F)C(F)(F)C(F)(F)F | inactive
FC(F)=C(F)C(F)(F)C(F)(F)C(F)(F)C(F)F | inactive
FCOC(C(F)(F)F)C(F)(F)F | inactive
FC(F)(F)N1C(F)(F)C(F)(F)OC(F)(F)C1(F)F | inactive
FC(F)(F)C1(F)C(F)(F)C(F)(F)C(F)(F)C1(F)F | inactive
O=C(CC(=O)C(F)(F)C(F)(F)C(F)(F)F)c1cccs1 | inactive
O=P(O)(O)CCC(F)(F)C(F)(F)C(F)(F)C(F)(F)C(F)(F)C(F)(F)F | inactive

tested on: not listed separately; test: CCTE_Padilla_ZF_Score.Blood_pooling: CCTE's 144 Hour Post-fertilization zebrafish Assay Score for Blood Pooling, Padilla Lab (AID 2284415)
Outline: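 Wild-type outbred zebrafish embryos, one per well in 10% Hanks', exposed from 6–8 hpf in sealed plates at 26C on 14:10 h light:dark, rinsed at 5 dpf. Blinded stereomicroscope scoring of blood pooling at 6 dpf; gain-of-signal versus DMSO.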

Structure (SMILES) | outcome
O=CC(F)(F)C(F)(F)C(F)(F)F | inactive
FC(OC(F)(F)C(F)(F)C(F)(F)F)C(F)(F)F (stereo not drawn) | inactive
COC(=O)C(F)(F)C(F)(F)C(F)(F)C(F)(F)C(F)(F)F | inactive
O=C(O)CCC(F)(F)C(F)(F)C(F)(F)C(F)(F)C(F)(F)C(F)(F)F | inactive
C=CC(F)(F)C(F)(F)C(F)(F)C(F)(F)F | inactive
CN(CCO)S(=O)(=O)C(F)(F)C(F)(F)C(F)(F)C(F)(F)C(F)(F)C(F)(F)C(F)(F)C(F)(F)F | inactive
O=P(O)(O)CCC(F)(F)C(F)(F)C(F)(F)C(F)(F)C(F)(F)C(F)(F)C(F)(F)C(F)(F)F | inactive
O=C(OC(=O)C(F)(F)C(F)(F)F)C(F)(F)C(F)(F)F | inactive
FC1(F)C=CC(F)(F)C1(F)F | inactive
O=C(O)C(F)(F)OC(F)(F)C(F)(F)OC(F)(F)C(F)(F)OC(F)(F)C(F)(F)C(F)(F)C(F)(F)F | inactive
FC(F)(F)C1(F)C(F)(F)C(F)(F)C(F)(F)C(F)(C(F)(F)F)C1(F)F (stereo not drawn) | inactive
OCC(F)(F)C(F)(F)C(F)(F)C(F)(F)C(F)(F)C(F)(F)C(F)(F)C(F)(F)C(F)(F)C(F)(F)C(F)(F)F | inactive
O=CC(F)(F)C(F)(F)C(F)(F)C(F)F | inactive
O=C(F)C(F)(F)C(F)(F)C(F)(F)C(=O)F | inactive
O=C1OC(=O)C(F)(F)C1(F)F | inactive
C=CC(=O)OCCC(F)(F)C(F)(F)C(F)(F)C(F)(F)C(F)(F)C(F)(F)C(F)(F)C(F)(F)F | inactive
NC(C(F)(F)F)C(F)(F)F | inactive
O=C(O)CCC(F)(F)C(F)(F)C(F)(F)C(F)(F)C(F)(F)F | inactive
FC(F)=C(F)C(F)(F)C(F)(F)C(F)(F)C(F)F | inactive
FCOC(C(F)(F)F)C(F)(F)F | inactive
FC(F)(F)N1C(F)(F)C(F)(F)OC(F)(F)C1(F)F | inactive
FC(F)(F)C1(F)C(F)(F)C(F)(F)C(F)(F)C1(F)F | inactive
O=C(CC(=O)C(F)(F)C(F)(F)C(F)(F)F)c1cccs1 | inactive
O=P(O)(O)CCC(F)(F)C(F)(F)C(F)(F)C(F)(F)C(F)(F)C(F)(F)F | inactive

Reference: PubChem BioAssay (EPA / NIEHS)
